Reference: the supplement of paper PMC10849652
The full data set covers some 7,900 targets. This sample favours those with a hit. About 0.6% of all pairs of compound and target were hits.

compound: c1cn2cc(-c3ccc4cn[nH]c4c3)nc(Nc3ccc(N4CCOCC4)cc3)c2n1 [entospletinib]; test: log2 fold change, soluble protein after heating vs DMSO (PISA); higher = thermal stabilisation; K562 cells, 10 uM, 30 min; active = over 0.2 and 3.5 SD of the protein, either way, in both replicates (recomputed)
Summary of the method: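 K562 cells at 2×10^6 cells/mL were treated with 10 μM compound for 30 min. Aliquots were heated for 3 min across 48°C-58°C, pooled, and extracted in PBS with 0.5% NP-40 at 4°C; soluble protein was the supernatant after 21,000xg for 90 min. Soluble protein was quantified by TMTpro 16plex LC-MS/MS with channel sums equalised, and reported as log2 fold change in thermal stability against DMSO controls, with values from duplicates.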

Chain of UniProt Q8WU79 (Q8WU79 whole entry, looked up): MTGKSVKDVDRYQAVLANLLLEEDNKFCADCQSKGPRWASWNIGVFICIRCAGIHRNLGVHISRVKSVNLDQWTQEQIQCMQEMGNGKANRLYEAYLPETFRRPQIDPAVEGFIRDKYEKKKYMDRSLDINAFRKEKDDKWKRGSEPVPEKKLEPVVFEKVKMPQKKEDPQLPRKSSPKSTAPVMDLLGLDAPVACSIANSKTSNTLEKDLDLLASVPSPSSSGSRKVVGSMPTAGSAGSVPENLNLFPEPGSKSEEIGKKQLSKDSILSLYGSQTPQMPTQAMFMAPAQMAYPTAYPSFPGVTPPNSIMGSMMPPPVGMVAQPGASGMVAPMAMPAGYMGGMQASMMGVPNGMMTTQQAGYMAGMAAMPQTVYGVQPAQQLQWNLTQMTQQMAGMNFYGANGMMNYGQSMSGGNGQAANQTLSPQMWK
Chain of UniProt O60749 (O60749 whole entry, looked up): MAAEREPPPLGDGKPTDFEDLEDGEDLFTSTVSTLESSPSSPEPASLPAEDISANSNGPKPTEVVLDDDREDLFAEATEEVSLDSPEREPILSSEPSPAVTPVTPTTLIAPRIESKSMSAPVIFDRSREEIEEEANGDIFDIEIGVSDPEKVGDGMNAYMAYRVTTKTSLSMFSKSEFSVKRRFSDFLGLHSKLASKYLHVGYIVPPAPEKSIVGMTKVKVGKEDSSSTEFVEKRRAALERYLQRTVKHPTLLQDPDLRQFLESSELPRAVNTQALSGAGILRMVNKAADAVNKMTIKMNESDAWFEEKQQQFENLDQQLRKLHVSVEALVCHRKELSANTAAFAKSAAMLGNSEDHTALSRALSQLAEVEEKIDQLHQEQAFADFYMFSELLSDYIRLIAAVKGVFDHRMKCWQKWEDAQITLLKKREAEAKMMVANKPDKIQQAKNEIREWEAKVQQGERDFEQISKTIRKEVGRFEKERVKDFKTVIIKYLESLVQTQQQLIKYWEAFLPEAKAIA
Chain of UniProt P36956 (P36956 whole entry, looked up): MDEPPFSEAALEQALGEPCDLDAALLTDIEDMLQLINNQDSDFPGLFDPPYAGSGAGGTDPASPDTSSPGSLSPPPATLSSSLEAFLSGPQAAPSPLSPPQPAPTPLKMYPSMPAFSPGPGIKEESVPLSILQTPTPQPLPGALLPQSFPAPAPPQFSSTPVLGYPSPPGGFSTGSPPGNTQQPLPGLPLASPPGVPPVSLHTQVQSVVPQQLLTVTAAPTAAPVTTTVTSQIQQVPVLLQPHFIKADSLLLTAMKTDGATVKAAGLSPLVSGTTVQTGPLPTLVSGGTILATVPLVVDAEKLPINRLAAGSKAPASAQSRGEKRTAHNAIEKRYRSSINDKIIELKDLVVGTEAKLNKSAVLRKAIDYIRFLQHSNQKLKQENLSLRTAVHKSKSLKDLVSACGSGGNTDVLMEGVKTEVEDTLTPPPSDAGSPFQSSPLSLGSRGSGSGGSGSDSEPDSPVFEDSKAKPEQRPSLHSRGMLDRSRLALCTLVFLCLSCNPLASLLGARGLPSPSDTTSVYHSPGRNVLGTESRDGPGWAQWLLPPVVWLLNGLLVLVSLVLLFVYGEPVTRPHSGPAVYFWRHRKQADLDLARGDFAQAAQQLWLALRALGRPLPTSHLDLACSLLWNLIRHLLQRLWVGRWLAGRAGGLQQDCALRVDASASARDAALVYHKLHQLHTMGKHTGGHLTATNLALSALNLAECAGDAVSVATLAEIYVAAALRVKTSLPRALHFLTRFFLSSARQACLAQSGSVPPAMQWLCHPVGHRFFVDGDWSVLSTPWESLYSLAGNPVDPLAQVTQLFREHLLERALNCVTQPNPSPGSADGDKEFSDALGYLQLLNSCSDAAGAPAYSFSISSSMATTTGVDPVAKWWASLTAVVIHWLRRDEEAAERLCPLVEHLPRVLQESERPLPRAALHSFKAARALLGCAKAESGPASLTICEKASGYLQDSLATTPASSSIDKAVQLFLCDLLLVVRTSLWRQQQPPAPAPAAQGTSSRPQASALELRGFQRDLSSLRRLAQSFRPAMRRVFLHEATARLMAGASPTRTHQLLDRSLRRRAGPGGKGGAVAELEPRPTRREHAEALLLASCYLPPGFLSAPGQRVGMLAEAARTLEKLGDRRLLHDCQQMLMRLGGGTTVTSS
Chain of UniProt Q13247 (Q13247 whole entry, looked up): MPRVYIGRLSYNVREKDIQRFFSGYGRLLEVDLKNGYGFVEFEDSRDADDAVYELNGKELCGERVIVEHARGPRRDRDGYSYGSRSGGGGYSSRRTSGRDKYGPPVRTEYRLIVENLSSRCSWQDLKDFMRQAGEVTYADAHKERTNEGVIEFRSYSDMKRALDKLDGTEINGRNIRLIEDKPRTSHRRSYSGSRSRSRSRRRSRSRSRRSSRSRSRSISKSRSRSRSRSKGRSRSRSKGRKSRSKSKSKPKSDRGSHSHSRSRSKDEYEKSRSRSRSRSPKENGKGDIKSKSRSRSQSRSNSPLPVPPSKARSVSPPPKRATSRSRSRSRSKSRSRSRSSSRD
Chain of UniProt Q01082 (Q01082 whole entry, looked up): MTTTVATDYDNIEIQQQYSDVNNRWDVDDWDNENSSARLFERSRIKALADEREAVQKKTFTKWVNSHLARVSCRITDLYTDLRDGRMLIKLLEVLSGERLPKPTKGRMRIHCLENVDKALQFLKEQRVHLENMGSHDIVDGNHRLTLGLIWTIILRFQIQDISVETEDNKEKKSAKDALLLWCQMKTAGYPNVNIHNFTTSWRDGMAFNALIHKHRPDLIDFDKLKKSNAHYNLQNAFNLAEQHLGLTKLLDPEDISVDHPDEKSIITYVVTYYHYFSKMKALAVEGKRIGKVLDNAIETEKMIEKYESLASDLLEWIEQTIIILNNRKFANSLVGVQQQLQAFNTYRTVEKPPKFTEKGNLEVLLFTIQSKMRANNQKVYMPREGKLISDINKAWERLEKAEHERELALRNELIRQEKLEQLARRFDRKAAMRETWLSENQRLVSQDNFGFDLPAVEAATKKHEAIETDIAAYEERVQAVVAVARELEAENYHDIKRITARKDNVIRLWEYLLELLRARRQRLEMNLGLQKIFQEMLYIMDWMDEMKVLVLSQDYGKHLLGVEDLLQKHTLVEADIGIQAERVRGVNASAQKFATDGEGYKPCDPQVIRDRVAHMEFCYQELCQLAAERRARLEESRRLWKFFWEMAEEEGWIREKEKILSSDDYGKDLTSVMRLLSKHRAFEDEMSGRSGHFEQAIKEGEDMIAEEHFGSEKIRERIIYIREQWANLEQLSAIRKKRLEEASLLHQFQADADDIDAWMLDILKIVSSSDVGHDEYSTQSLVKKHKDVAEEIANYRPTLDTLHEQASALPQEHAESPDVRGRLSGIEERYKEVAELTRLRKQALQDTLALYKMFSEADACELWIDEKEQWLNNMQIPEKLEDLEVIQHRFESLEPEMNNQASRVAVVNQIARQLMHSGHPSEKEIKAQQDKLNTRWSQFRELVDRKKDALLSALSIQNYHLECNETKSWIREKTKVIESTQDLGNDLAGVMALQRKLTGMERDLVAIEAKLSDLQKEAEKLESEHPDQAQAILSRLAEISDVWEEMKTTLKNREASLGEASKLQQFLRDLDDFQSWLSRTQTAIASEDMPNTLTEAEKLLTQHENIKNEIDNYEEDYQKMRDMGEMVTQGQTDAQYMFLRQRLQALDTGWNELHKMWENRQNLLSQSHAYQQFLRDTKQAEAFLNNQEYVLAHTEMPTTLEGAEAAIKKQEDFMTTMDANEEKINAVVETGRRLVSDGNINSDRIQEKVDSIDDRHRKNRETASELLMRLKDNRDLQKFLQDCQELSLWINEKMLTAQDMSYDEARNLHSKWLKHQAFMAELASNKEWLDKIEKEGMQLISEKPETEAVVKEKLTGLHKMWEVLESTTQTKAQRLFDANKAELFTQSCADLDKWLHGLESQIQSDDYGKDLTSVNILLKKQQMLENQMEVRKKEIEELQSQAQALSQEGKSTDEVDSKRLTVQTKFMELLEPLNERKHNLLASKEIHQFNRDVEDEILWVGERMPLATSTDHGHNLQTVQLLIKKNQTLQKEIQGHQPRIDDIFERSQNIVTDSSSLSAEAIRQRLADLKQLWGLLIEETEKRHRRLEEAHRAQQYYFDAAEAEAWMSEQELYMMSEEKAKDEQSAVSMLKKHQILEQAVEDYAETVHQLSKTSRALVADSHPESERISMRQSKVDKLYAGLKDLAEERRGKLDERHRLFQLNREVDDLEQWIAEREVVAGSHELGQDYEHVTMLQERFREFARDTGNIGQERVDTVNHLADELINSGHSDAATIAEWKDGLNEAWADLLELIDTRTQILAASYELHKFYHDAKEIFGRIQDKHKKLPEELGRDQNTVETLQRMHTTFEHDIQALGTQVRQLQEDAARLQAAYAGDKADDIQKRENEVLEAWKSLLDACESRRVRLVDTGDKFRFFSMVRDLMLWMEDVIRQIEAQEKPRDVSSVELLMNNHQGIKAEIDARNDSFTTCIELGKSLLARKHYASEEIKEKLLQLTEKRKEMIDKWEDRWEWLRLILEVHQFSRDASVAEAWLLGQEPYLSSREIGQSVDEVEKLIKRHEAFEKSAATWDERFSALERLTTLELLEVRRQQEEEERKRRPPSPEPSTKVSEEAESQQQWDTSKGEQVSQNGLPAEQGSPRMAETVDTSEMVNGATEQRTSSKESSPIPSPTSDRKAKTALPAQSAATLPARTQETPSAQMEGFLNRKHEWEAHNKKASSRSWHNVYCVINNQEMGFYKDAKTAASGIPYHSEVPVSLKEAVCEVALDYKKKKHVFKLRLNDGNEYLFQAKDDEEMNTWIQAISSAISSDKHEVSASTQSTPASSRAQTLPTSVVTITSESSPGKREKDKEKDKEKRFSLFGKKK
Chain of UniProt P51571 (P51571 whole entry, looked up): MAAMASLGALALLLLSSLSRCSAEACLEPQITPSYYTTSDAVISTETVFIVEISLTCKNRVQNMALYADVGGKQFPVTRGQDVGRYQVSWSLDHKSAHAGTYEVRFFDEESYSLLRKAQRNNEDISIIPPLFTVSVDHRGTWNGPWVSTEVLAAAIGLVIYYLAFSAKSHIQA

Target	log2 fold change
SNX2 (UniProt O60749)	-0.015 (inactive)
TBP (UniProt P20226)	0.012 (inactive)
STXBP2 isoform 3 (UniProt Q15833)	0.099 (inactive)
SMARCA5 (UniProt O60264)	0.099 (inactive)
ST3GAL2 (UniProt Q16842)	0.167 (inactive)
TGFBR1 isoform 2 (UniProt P36897)	-0.018 (inactive)
SRI (UniProt P30626)	0.019 (inactive)
SMDT1 (UniProt Q9H4I9)	0.01 (inactive)
SPAST (UniProt Q9UBP0)	0 (inactive)
STAT5B (UniProt P51692)	-0.053 (inactive)
SSR4 (UniProt P51571)	-0.021 (inactive)
SPTBN1 (UniProt Q01082)	0.024 (inactive)
TANK (UniProt Q92844)	-0.076 (inactive)
SNRNP40 (UniProt Q96DI7)	-0.025 (inactive)
SYMPK (UniProt Q92797)	-0.015 (inactive)
SUN2 (UniProt Q9UH99)	0 (inactive)
SNX11 (UniProt Q9Y5W9)	0.135 (inactive)
TATDN2 (UniProt Q93075)	-0.046 (inactive)

Target	log2 fold change
STRN (UniProt O43815)	0.03 (inactive)
SMAD2 (UniProt Q15796)	-0.013 (inactive)
SNRPB2 (UniProt P08579)	-0.026 (inactive)
SNW1 (UniProt Q13573)	0.087 (inactive)
SSR3 isoform 2 (UniProt Q9UNL2)	-0.012 (inactive)
SLC38A7 (UniProt Q9NVC3)	0.004 (inactive)
TBC1D5 isoform 2 (UniProt Q92609)	-0.02 (inactive)
SPART (UniProt Q8N0X7)	-0.005 (inactive)
SMAP2 (UniProt Q8WU79)	0.019 (inactive)
SLC9A6 isoform 2 (UniProt Q92581)	-0.004 (inactive)
TEX264 (UniProt Q9Y6I9)	0.601 (active)
SREBF1 isoform 4 (UniProt P36956)	0.015 (inactive)
SLC25A42 (UniProt Q86VD7)	0.055 (inactive)
SLC27A4 (UniProt Q6P1M0)	-0.027 (inactive)
SRSF6 (UniProt Q13247)	0.29 (inactive)
THADA (UniProt Q6YHU6)	0.004 (inactive)
SSBP4 (UniProt Q9BWG4)	0.119 (inactive)
